Assay results reported in PubChem BioAssay (EPA / NIEHS).
“And” between values parts separate entries of the source, which are not always exact repeats. Identical values can stand only once. More than one record can exist for a structure, and the calls need not agree. The source made the active and inactive calls. Rule for the calls: active = hit-call score of the fitted dose curve at least 0.9, where 1 is the maximum; inactive = score below 0.9.

Assay: ATG_PPRE_CIS: Attagene CIS-FACTORIAL HepG2 Assay for human Peroxisome Proliferator-activated Response Element (PPRE) (AID 2282958)
Conditions: HepG2 PPRE cis-element reporter, Attagene transcription factor profiling; actives raise or lower the signal
Experimental: ATG_CIS is a cell-based, multiplexed-readout assay that uses HepG2, a human liver cell line, with measurements taken at 24 hours after chemical dosing in a 24-well plate.ATG_PPRE_CIS is one of 52 assay component(s) measured or calculated from the ATG_CIS assay. It is designed to make measurements of mRNA induction, a form of inducible reporter, as detected with fluorescence intensity signals by Reverse transcription polymerase chain reaction (RT-PCR) and Capillary electrophoresis technology.Data from the assay component ATG_PPRE_CIS was analyzed into 1 assay endpoint. This assay endpoint, ATG_PPRE_CIS, was analyzed with bidirectional fitting relative to DMSO as the negative control and baseline of activity. Using a type of inducible reporter, measures of mRNA for gain or loss-of-signal activity can be used to understand the reporter gene at the transcription factor-level as they relate to the gene PPARA and PPARD and PPARG. Furthermore, this assay endpoint can be referred to as a primary readout, because this assay has produced multiple assay endpoints where this one serves a reporter gene function. To generalize the intended target to other relatable targets, this assay endpoint is annotated to the nuclear receptor intended target family, where the subfamily is non-steroidal.
Human liver HepG2 cells are transiently transfected with multiple reporter transcription units (MRTUs) in 6-well plates using FuGene 6 reagent (Roche; 3 ml FuGene/1 mg DNA). The MRTU constructs are regulated by a cis-regulating element (promoter). […] A major difference between the CIS and TRANS system is that in CIS activities of endogenous TFs are measured, whereas the TRANS assay evaluates changes in activities of exogenous, chimeric NR-Gal4 proteins. […] At the end of 24 hour incubation, total RNA was isolated using TriZol reagent (Invitrogen). The isolated RNA is then reverse-transcribed using oligo(dT) primer and Mo-MLV reverse transcriptase (Invitrogen) with DNAse I (Ambion) treatment for 30 min. The one-tenth of the produced cDNA was amplified by PCR using Taq DNA polymerase (Invitrogen) and two reporter sequence-specific primers. The PCR products were fluorescently labeled by primer extension with 6-arboxyfluorescein (6-FAM) 5'-labeled reporter sequence-specific primer (2 min at 95 C, 20 s at 68 C and 10 min at 72 C) and these products were digested with 5U of HpaI (New England Biolabs) for 2h at 37 C. The fragments were purified using Qiaquick PCR columns (Qiagen), analyzed on an ABI 3130xL genetic analyzer (Applied Biosystems) with peak positions identified by using a set of X-rhodamine (ROX)-labeled MapMarker1000 molecular weight standards (BioVentures). The raw capillary electrophoresis data was processed using Attagraph software (Attagene).

SMILES | outcome | AC50
CN(C)CCO | inactive | 
Oc1ccc(C(c2ccc(O)cc2)(C(F)(F)F)C(F)(F)F)cc1 | inactive | 11.1 µM (active) and 5.95 µM (active) and 16.8 µM (active)
O=C(O)C(F)(F)C(F)(F)C(F)(F)C(F)(F)C(F)(F)C(F)(F)C(F)(F)C(F)(F)C(F)(F)F | inactive | 47.5 µM (active) and 14.8 µM (active)
NS(=O)(=O)C(F)(F)C(F)(F)C(F)(F)C(F)(F)C(F)(F)C(F)(F)C(F)(F)C(F)(F)F | inactive | 38.7 µM (active) and 25.8 µM (active)
CN(C)c1nc(=O)n(C2CCCCC2)c(=O)n1C | inactive | 
c1cc2ccc3cccc4ccc(c1)c2c34 | inactive | 
CCNc1nc(NC(C)C)nc(SC)n1 | inactive | 
Cc1ccc(O)c(C)c1 | inactive | 
CO/C=C(/C(=O)OC)c1ccccc1COc1cccc(C(F)(F)F)n1 |  | 37.3 µM (active)
O=NN(c1ccccc1)c1ccccc1 | inactive | 
CC1=C2C[C@H]3[C@@H](CC=C4C[C@@H](O)CC[C@@]43C)[C@@H]2CC[C@]12O[C@@H]1C[C@H](C)CN[C@H]1[C@H]2C | inactive | 
ClC1=C(Cl)[C@]2(Cl)[C@@H]3[C@@H](Cl)[C@H]4O[C@H]4[C@@H]3C1(Cl)C2(Cl)Cl | inactive | 
CCOCCOC(C)=O | inactive | 
Cc1cccc([N+](=O)[O-])c1 | inactive | 
CCCCCCOC(=O)c1ccccc1C(=O)OCCCCCC |  | 2.84 µM (active)
Oc1ccc(Cl)cc1Cl | inactive | 
CC(c1ccc(O)cc1)(c1ccc(O)cc1)c1ccc(O)cc1 | inactive | 
ClC1=C(Cl)[C@]2(Cl)[C@@H]3[C@@H]4C[C@@H]([C@H]5O[C@@H]45)[C@@H]3[C@@]1(Cl)C2(Cl)Cl | inactive | 

SMILES | outcome | AC50
CCOP(=S)(OCC)SCSC(C)(C)C | inactive | 
O=C(O)C(F)(F)C(F)(F)C(F)(F)C(F)(F)C(F)(F)F | inactive | 
O=S(=O)(O)C(F)(F)C(F)(F)C(F)(F)C(F)(F)F | inactive | 
C=CC(=O)NCNC(=O)C=C | inactive | 
C[C@]12CCC(=O)C=C1CC[C@@H]1[C@@H]2CC[C@]2(C)C(=O)CC[C@@H]12 | inactive | 
Clc1ccc(Cl)cc1 | inactive | 
O=S(=O)(O)C(F)(F)C(F)(F)C(F)(F)C(F)(F)C(F)(F)C(F)(F)F |  | 97.7 µM (active) [middle of 4 runs]
CC(C)C(=O)OCC(C)(C)C(OC(=O)C(C)C)C(C)C (stereo not given) | inactive | 
COS(=O)(=O)OC | inactive | 
C1CC2OC2CC1C1CO1 (stereo not given) | inactive | 
Cc1ccccc1[N+](=O)[O-] | inactive | 
Cc1cccc(C)c1N | inactive | 
CCCN(CCC)N=O | inactive | 
CCC(C)c1cc([N+](=O)[O-])cc([N+](=O)[O-])c1O (stereo not given) |  | 16.5 µM (active)
Cc1cc2c3c(c1)C(c1ccccc1)=N[C@@H](NC(=O)c1ccncc1)C(=O)N3CC2 | inactive | 
CC(C)(c1ccccc1)c1ccc(O)cc1 | inactive | 22.6 µM (active) and 33.4 µM (active)
O=C(NC(=O)c1c(F)cccc1F)Nc1cc(Cl)c(OC(F)(F)C(F)F)c(Cl)c1 | inactive | 
CCCCCCCCCc1ccc(O)cc1 | inactive | 
